Out of some 360,000 compounds screened, about 2,000 (0.56%) were called active. Another 2% or so got no clear call; they are omitted. This excerpt belongs to a sample that is enriched for actives. A number with no mark means an inactive call. Cut-off read from the data, not from the text of the source: active = activity change below about -65%; inconclusive = mostly about -30% to -63%; inactive = weaker than that.
target: Homeobox protein SIX1 (Homo sapiens) + Protein phosphatase EYA2 (Homo sapiens) (UniProt Q15475+O00167); assay: qHTS Assay for Inhibitors of the Six1/Eya2 Interaction; conditions: AlphaScreen GST-Six1/His-Eya2 binding, biochemical; stronger effect = lower value
From the text: Its expression is low or undetectable in normal adult breast tissue but the gene is over-expressed in 50% of primary breast tumors and 90% of metastatic lesions. […] Similar to Six1, Eya2 is also not expressed in most normal adult tissues, but is reexpressed in cancers. The Six1-Eya interaction is essential for proliferation during embryonic development, and both Six1 and Eya2 have been independently implicated in the same types of cancer. Because Six1 and Eya2 are embryonic genes with little expression in adult tissues, inhibitors of their expression/activity are likely to have limited side effects. Our goal is to identify inhibitors of the Six1/Eya interaction for potential cancer therapy. To this end, we have developed a homogenous AlphaScreen assay targeting the Six1/Eya interaction. We performed a large scale HTS of the Molecular Libraries Small Molecule Repository (MLSMR) to identify inhibitors of the Six1/Eya interaction as potential anti-cancer therapeutics. Compounds identified can also be used as chemical probes to better understand the biological functions of Six1 and Eya. NIH Chemical Genomics Center [NCGC] NIH Molecular Libraries Probe Centers Network [MLPCN] MLPCN Grant: DA033147 Assay Submitter (PI): Rui Zhao, University of Colorado Denver
The first step of the 5 uL AlphaScreen assay is to dispense assay buffer (50 mM Tris, pH 8.0, 300 mM NaCl, 0.05% BSA, 0.02% Tween 20, 1 mM TCEP) into a Greiner 1536 white solid bottom microtiter plate (789175-F). Five microliters is added to Column 1, 4 uL is added to Column 2 and 3 uL is added to Columns 3 through 48. A 5X protein solution (250 nM GST-Six1 protein + 500 nM His-tagged Eya2 protein) is mixed and 1 uL is dispensed to Columns 3-48. Using a 1536 pintool, 23 nL of compound is transferred to the assay plate. A solution of 5X AlphaScreen beads is mixed (50 ug/mL Glutathione linked donor beads + Nickel chelated acceptor beads) and 1 uL is dispensed to Columns 2-48. The assay plate is incubated for one hour, with a lid, at 37 deg C in the dark. The plate is read using a Perkin Elmer Envision using an AlphaScreen protocol.
% is set by controls: 0 for no effect and ±100 for the full control effect.

Sequence of Homeobox protein SIX1 (Homo sapiens) + Protein phosphatase EYA2 (Homo sapiens) (O00167 whole entry, looked up): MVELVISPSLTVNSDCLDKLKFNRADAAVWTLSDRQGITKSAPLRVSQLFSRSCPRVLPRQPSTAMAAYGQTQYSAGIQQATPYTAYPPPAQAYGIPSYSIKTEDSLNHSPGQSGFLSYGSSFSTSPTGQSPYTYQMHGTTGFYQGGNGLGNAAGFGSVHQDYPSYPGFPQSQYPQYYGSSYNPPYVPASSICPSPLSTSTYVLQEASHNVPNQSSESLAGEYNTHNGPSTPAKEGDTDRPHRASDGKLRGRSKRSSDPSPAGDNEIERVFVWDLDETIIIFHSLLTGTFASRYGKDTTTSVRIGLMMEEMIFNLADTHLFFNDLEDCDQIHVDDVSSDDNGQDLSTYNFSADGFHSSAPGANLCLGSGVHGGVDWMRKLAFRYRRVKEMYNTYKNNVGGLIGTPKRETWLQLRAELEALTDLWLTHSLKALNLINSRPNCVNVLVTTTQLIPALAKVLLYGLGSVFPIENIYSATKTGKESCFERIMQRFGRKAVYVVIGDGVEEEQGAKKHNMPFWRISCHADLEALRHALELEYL
Sequence of Homeobox protein SIX1 (Homo sapiens) + Protein phosphatase EYA2 (Homo sapiens) (Q15475 whole entry, looked up): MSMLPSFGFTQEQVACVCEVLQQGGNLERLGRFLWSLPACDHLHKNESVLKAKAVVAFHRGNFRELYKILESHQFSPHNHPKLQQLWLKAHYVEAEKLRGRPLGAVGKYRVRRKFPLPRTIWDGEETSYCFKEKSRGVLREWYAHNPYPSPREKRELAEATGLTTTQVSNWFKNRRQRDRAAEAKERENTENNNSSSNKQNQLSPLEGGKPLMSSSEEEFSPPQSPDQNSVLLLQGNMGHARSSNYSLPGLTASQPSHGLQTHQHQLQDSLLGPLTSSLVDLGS

SMILES | activity change
CCC(=O)CC(c1ccc([N+](=O)[O-])cc1)c1c(O)c2ccccc2oc1=O (stereo not given) | 0.567%
Cc1cccc(-n2c(O)c(/C=N/N3CCOCC3)c(=O)[nH]c2=S)c1 | -2.01%
CC(C)c1ccc(-n2c(O)c(/C=N/N3CCOCC3)c(=O)[nH]c2=S)cc1 | 5.13%
CCC(C)n1c(O)c(/C=N/Nc2nc3c(c(=O)n(C)c(=O)n3C)n2C)c(=O)[nH]c1=S (stereo not given) | -86.1% (active)
O=C(N/N=C/c1c(O)n(C2CC2)c(=S)[nH]c1=O)c1ccccc1Cl | -80.8% (active)
COC(=O)C[C@H]1CC[C@H]2NC[C@@H](O)COC[C@@H]2O1 | 4.76%
CCCCC(=O)N/N=C/c1c(O)n(CCC2=CCCCC2)c(=O)[nH]c1=O | -75.4% (active)
CC[C@H]1CC2CN3CCc4c([nH]c5ccccc45)C(C(=O)OC)(C2)C13 (stereo not given in full) | -23.8%
CC(C)c1ccc(OCC(=O)N2CCN(C)CC2)c(Br)c1 | -2.15%
O=c1[nH]c2ccccc2n1C1CCN(C(c2ccccc2)c2nnnn2Cc2ccccc2)CC1 (stereo not given) | -20.3%
C[C@]12CCC3C(CC[C@H]4[C@H](O)[C@H](O)CC[C@]34C)C1CC[C@@H]2O (stereo not given in full) | 0%
O=c1[nH]c(=S)n(C2CC2)c(O)c1/C=N/N1CCOCC1 | -0.819%
CC12CN3CC(C)(CN(C1)C3c1cccs1)C2 (stereo not given) | -7.54%
COc1ccc(CCn2c(O)c(C=NC3CC3)c(=O)[nH]c2=O)cc1OC | -3.07%
CCOC(=O)[C@]12Cc3cc(OC)ccc3[C@H]1N(C(C)C)C(=O)c1ccccc12 | -2.51%
O=C(N/N=C/c1c(O)n(Cc2ccccc2)c(=O)[nH]c1=O)c1ccccc1 | -70.8% (active)
CCCCC(=O)N/N=C/c1c(O)n(-c2ccccc2)c(=O)[nH]c1=O | -83.5% (active)
CC1(C)Cc2c(C#N)c(N3CCNCC3)nc(-c3ccco3)c2CS1 | -3.88%
O=C1NCN(c2ccccc2)C12CCN(C(c1cccs1)c1nnnn1C1CCCCC1)CC2 (stereo not given) | -13.5%
COc1ccccc1-n1c(O)c(C=NC2CC2)c(=O)[nH]c1=O | 0.906%
O=C(N/N=C/c1c(O)n(C2CC2)c(=S)[nH]c1=O)c1ccccc1 | -88.6% (active)
COc1ccc(-n2nnnc2C(c2cccc3ccccc23)N2CCC(n3c(=O)[nH]c4ccccc43)CC2)cc1 (stereo not given) | -11.3%
CC/C(=N\NC(=O)c1ccccc1O)c1c(O)n(Cc2ccccc2)c(=O)[nH]c1=O | -9.73%
O=C(NCC(c1cccnc1)N1CCN(c2ccccc2)CC1)Oc1ccccc1 (stereo not given) | -4.91%
COP(=O)(NS(=O)(=O)c1ccccc1)OC | 12.4%
CCOC(=O)[C@]12Cc3ccccc3[C@H]1N(C1CCCCC1)C(=O)c1cc(OC)ccc12 | -3.21%
CCCCC(=O)N/N=C/c1c(O)n(CC)c(=S)n(CC)c1=O | -9.7%
O=c1[nH]c(=O)n(CCc2ccc(F)cc2)c(O)c1/C=N/N1CCCCC1 | 5.39%
CCc1nnc(NS(=O)(=O)c2ccc(N=Cc3c(O)n(-c4ccccc4)c(=O)[nH]c3=O)cc2)s1 | 1.54%
O=c1[nH]c(=O)n(Cc2ccccc2)c(O)c1/C=N/Nc1c(F)c(F)c(F)c(F)c1F | 1%
